{"source": "paper PMC7862700", "about": "“An all-to-all approach to the identification of sequence-specific readers for epigenetic DNA modifications on cytosine”", "assay_in_all_cases": "DAPPL (digital affinity profiling via proximity ligation, sequencing); 10 mM Tris-HCl pH 7.5, 50 mM NaCl, 1 mM DTT, 4% glycerol, room temperature, 30 min; GST-TFs on glutathione beads, 16-mer random dsDNA library, 0.1% formaldehyde crosslink after washing; high values mean tight binding", "settings_in_all_cases": "protein: recombinant; tags: N-terminal GST; dsDNA, one strand shown", "key": {"FLI1": {"target": "T1, FLI1 (Homo sapiens, UniProt Q01543 1-452)", "T1 sequence": "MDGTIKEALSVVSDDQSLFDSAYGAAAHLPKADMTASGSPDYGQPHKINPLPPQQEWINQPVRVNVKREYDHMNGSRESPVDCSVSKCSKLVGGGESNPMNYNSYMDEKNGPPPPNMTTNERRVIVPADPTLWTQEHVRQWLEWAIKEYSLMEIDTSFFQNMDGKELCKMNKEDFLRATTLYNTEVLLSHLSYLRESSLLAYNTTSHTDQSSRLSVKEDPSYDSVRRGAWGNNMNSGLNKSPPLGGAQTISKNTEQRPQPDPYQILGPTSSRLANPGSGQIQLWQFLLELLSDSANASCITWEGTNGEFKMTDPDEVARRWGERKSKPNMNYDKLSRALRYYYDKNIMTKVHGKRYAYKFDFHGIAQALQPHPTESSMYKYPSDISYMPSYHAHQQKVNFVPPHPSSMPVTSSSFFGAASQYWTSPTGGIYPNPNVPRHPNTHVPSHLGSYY", "outline": "(§1)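 Binding signal is defined as a hexamer's read frequency for one factor over its frequency for the tag-only sample. To obtain reads, GST-fused human transcription factors were expressed in yeast, captured on glutathione beads, barcoded with DNA and pooled with that sample. Pools met 200 nmole of a 16-mer random double-stranded DNA library in Tris/NaCl/DTT/glycerol buffer for 30 min at room temperature before washing, 0.1% formaldehyde crosslinking, proximity ligation (BsaI/T4 ligase, 1 h, 37 °C), PCR and Illumina NextSeq500 sequencing.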"}, "GABPA": {"target": "T2, GABPA (Homo sapiens, UniProt Q06546 1-454)", "T2 sequence": "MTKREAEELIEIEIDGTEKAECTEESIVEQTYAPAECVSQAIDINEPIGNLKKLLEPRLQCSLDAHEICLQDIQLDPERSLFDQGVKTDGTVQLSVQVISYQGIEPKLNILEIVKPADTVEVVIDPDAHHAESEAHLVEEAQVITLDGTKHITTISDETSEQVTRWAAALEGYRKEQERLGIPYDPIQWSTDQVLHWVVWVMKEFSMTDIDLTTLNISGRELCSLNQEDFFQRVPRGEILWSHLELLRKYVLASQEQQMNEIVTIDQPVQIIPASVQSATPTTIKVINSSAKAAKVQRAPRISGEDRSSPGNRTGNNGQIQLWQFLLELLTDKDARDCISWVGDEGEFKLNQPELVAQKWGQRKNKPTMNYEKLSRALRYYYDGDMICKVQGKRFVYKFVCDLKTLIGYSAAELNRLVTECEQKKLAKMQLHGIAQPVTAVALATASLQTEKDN", "outline": "as §1"}, "ERG": {"target": "T3, ERG (Homo sapiens, UniProt P11308 1-479)", "T3 sequence": "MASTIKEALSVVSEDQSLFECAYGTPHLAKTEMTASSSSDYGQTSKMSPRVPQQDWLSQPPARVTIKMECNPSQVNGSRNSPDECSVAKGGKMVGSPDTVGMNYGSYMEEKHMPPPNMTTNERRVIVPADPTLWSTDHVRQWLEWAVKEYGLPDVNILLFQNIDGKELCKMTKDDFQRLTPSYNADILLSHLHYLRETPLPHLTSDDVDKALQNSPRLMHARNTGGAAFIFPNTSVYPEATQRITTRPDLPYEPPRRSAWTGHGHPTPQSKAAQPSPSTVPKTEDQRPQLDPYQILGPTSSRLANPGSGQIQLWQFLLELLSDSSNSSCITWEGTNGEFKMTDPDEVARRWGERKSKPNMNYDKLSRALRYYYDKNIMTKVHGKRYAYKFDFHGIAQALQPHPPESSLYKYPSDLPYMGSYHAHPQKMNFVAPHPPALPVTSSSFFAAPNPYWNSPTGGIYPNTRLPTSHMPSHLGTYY", "outline": "as §1"}, "ELF1": {"target": "ELF1 (Homo sapiens, UniProt P32519 1-619)", "sequence (P32519 whole entry)": "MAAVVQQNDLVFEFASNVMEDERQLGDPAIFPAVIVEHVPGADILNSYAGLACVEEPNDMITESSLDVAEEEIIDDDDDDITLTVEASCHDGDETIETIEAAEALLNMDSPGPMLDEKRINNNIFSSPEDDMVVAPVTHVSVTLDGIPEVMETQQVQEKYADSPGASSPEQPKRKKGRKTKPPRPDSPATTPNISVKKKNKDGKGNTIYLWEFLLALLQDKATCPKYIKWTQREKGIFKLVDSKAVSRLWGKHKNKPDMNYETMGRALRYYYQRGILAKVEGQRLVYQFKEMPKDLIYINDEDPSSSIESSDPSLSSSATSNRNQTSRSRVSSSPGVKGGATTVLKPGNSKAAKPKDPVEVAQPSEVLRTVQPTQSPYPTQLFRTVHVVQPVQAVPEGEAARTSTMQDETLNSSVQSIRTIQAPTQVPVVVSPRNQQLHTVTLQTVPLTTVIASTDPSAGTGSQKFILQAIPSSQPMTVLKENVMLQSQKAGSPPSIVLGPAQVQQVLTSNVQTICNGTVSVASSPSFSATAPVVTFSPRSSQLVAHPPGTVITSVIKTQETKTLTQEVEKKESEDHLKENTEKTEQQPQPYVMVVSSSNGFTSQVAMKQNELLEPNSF", "outline": "as §1"}, "EHF": {"target": "T4, EHF (Homo sapiens, UniProt Q9NZC4 1-300)", "T4 sequence": "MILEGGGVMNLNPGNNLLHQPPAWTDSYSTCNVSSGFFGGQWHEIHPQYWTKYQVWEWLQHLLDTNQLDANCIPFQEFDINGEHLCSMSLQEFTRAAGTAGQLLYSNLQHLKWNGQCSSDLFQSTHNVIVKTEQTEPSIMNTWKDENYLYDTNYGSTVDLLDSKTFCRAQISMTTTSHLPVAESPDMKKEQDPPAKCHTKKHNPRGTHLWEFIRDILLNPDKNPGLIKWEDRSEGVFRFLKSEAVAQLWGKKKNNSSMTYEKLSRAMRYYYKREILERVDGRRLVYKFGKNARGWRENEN", "outline": "as §1"}, "SPIB": {"target": "SPIB (Homo sapiens, UniProt Q01892 1-262)", "sequence (Q01892 whole entry)": "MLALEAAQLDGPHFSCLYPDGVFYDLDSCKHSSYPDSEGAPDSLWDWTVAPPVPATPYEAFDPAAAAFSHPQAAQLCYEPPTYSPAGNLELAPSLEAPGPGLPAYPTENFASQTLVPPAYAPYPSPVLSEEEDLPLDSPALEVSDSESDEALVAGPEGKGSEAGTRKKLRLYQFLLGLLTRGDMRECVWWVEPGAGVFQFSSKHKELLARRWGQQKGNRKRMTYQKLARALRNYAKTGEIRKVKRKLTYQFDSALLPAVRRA", "outline": "as §1"}, "ELK3": {"target": "T5, ELK3 (Homo sapiens, UniProt P41970 1-407)", "T5 sequence": "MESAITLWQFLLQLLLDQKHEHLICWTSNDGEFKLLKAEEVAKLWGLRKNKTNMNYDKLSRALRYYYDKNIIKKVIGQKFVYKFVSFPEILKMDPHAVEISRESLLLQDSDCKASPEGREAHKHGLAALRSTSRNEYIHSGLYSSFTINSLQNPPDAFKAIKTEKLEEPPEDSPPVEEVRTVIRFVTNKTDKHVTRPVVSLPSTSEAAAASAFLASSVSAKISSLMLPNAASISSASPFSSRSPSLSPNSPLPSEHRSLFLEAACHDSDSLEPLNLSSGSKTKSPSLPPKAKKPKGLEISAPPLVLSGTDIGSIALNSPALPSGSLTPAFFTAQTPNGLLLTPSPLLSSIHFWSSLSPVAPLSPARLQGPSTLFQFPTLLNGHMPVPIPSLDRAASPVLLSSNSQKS", "outline": "as §1"}, "ETV5": {"target": "ETV5 (Homo sapiens, UniProt P41161 1-510)", "sequence (P41161 whole entry)": "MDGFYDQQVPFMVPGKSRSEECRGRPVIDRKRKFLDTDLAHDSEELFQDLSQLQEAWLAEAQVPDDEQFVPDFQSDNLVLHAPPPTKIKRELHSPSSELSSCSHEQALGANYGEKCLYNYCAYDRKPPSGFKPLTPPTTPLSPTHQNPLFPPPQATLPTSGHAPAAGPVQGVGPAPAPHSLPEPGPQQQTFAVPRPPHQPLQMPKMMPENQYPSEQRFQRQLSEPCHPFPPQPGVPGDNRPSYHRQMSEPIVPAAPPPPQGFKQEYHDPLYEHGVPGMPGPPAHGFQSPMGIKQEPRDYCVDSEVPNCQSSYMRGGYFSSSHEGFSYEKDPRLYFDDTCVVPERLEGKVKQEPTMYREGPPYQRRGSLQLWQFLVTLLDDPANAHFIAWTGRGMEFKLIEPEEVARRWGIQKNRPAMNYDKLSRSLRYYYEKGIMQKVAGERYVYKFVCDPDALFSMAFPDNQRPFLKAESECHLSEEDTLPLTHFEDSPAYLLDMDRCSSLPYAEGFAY", "outline": "as §1"}, "SPIC": {"target": "T6, SPIC (Homo sapiens, UniProt Q8N5J4 1-248)", "T6 sequence": "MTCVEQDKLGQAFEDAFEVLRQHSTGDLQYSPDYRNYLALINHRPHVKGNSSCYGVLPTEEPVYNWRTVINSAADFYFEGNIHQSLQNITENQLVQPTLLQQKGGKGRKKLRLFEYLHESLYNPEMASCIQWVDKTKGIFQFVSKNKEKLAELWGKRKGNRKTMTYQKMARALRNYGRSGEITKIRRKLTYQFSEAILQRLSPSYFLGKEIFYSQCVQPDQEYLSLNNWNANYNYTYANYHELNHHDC", "outline": "as §1"}, "ELF4": {"target": "ELF4 (Homo sapiens, UniProt Q99607 1-663)", "sequence (Q99607 whole entry)": "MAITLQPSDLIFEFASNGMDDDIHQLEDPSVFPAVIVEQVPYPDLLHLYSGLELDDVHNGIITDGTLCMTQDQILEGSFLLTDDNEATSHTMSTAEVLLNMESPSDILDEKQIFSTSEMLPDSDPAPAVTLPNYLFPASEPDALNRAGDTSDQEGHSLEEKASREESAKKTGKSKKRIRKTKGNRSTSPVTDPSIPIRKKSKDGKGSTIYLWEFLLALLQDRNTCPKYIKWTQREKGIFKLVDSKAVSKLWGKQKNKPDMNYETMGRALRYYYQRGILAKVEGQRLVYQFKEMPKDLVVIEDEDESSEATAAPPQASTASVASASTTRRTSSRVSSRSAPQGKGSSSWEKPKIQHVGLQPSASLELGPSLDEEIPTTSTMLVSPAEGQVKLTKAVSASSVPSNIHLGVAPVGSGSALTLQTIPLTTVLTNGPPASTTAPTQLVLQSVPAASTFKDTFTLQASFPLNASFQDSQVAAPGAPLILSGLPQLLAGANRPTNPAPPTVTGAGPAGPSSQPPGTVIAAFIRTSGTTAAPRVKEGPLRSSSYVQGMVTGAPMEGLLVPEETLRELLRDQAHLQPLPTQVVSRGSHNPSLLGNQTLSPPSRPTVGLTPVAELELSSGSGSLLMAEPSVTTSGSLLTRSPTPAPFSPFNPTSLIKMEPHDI", "outline": "as §1"}, "ETV1": {"target": "ETV1 (Homo sapiens, UniProt P50549 1-477)", "sequence (P50549 whole entry)": "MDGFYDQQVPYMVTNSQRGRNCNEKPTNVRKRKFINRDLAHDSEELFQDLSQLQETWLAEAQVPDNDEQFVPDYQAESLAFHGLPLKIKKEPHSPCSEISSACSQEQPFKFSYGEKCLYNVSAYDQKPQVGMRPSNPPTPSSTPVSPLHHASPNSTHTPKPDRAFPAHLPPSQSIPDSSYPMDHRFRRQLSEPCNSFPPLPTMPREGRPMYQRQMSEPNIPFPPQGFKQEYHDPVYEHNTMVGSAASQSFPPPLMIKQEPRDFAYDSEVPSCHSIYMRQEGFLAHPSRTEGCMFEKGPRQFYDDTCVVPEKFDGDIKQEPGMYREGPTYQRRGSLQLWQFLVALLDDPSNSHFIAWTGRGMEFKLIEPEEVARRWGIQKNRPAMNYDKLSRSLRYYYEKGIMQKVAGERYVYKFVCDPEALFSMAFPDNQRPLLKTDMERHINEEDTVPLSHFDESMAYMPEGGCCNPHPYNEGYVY", "outline": "as §1"}, "ERF": {"target": "T7, ERF (Homo sapiens, UniProt P50548 1-548)", "T7 sequence": "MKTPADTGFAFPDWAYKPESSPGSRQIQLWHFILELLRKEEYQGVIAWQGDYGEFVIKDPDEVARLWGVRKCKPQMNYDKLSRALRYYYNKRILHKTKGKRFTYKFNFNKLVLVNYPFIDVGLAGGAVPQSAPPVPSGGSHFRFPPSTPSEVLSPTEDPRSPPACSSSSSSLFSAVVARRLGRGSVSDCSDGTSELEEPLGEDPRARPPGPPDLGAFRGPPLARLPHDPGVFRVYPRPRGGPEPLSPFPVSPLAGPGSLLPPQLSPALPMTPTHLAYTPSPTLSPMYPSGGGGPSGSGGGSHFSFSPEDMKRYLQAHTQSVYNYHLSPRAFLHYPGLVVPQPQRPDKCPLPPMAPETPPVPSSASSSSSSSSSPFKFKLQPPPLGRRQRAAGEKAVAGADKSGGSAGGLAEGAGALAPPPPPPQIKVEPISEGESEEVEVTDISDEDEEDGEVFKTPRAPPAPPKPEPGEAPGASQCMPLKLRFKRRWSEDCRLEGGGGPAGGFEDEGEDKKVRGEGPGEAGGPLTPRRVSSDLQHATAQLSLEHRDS", "outline": "as §1"}, "ETV3L": {"target": "T8, ETV3L (Homo sapiens, UniProt Q6ZN32 1-361)", "T8 sequence": "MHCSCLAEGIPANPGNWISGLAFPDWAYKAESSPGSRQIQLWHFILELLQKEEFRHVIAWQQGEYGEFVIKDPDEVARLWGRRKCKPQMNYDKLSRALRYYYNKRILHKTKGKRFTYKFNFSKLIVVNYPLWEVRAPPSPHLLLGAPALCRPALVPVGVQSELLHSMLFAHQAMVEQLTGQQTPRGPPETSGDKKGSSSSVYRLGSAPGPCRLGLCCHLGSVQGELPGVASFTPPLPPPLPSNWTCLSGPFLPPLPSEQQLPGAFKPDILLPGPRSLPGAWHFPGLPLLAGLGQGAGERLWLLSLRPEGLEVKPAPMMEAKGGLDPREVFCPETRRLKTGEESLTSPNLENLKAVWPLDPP", "outline": "as §1"}, "ETS2": {"target": "T9, ETS2 (Homo sapiens, UniProt P15036 1-469)", "T9 sequence": "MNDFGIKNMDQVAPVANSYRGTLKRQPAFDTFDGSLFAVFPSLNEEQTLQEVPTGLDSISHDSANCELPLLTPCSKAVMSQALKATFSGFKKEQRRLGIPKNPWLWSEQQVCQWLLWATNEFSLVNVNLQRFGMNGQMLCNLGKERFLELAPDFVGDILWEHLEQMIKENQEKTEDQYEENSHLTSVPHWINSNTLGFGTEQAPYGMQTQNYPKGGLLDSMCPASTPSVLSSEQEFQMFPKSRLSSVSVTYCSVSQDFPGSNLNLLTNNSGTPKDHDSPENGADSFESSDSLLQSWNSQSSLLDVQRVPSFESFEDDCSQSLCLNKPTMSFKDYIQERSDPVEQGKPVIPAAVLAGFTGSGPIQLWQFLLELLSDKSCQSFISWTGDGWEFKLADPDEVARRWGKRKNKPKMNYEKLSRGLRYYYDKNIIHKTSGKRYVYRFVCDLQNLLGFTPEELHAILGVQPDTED", "outline": "as §1"}, "ETV3": {"target": "T10, ETV3 (Homo sapiens, UniProt P41162-2 1-143)", "T10 sequence": "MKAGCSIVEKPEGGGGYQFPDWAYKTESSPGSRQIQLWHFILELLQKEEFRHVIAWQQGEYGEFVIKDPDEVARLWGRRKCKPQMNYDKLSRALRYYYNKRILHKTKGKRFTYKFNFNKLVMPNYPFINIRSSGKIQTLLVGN", "outline": "as §1"}}}
{"sequence": "TCGCTG", "values": [{"measurement": "binding signal", "setting": "FLI1", "value": "1.02 fold enrichment (6-mer frequency, TF over GST control)"}, {"measurement": "binding signal", "setting": "GABPA", "value": "1.01 fold enrichment (6-mer frequency, TF over GST control)"}, {"measurement": "binding signal", "setting": "ERG", "value": "1.02 fold enrichment (6-mer frequency, TF over GST control)"}, {"measurement": "binding signal", "setting": "ELF1", "value": "1.05 fold enrichment (6-mer frequency, TF over GST control)"}, {"measurement": "binding signal", "setting": "EHF", "value": "1.1 fold enrichment (6-mer frequency, TF over GST control)"}, {"measurement": "binding signal", "setting": "SPIB", "value": "1.22 fold enrichment (6-mer frequency, TF over GST control)"}, {"measurement": "binding signal", "setting": "ELK3", "value": "1.23 fold enrichment (6-mer frequency, TF over GST control)"}, {"measurement": "binding signal", "setting": "ETV5", "value": "1.11 fold enrichment (6-mer frequency, TF over GST control)"}, {"measurement": "binding signal", "setting": "SPIC", "value": "1.19 fold enrichment (6-mer frequency, TF over GST control)"}, {"measurement": "binding signal", "setting": "ELF4", "value": "1.05 fold enrichment (6-mer frequency, TF over GST control)"}, {"measurement": "binding signal", "setting": "ETV1", "value": "1.15 fold enrichment (6-mer frequency, TF over GST control)"}, {"measurement": "binding signal", "setting": "ERF", "value": "1.16 fold enrichment (6-mer frequency, TF over GST control)"}, {"measurement": "binding signal", "setting": "ETV3L", "value": "1.05 fold enrichment (6-mer frequency, TF over GST control)"}, {"measurement": "binding signal", "setting": "ETS2", "value": "1.12 fold enrichment (6-mer frequency, TF over GST control)"}, {"measurement": "binding signal", "setting": "ETV3", "value": "1.13 fold enrichment (6-mer frequency, TF over GST control)"}]}
